Among the data in ChEMBL document CHEMBL4513135, “CO-ADD screening of IQOG CSIS (Spain) compounds” are Inhibition values, retold here.

The whole screen tested about 21,000 compounds, of which fewer than 10 showed an effect of 50% or more. Not all results are given here. Results with a measured potency or affinity are listed apart.

The test relates to Acinetobacter baumannii. Conditions: Concentration 32 ug.mL-1; ASSAY_TEST Inhibition of Bacterial Growth; detection method Absorption (OD600); MEDIA CAMHB; plate type 384well; NBS; CORNING #3640; time 18 hr.
Broadly, the Inhibition is the change of the read-out against control, counted positive when it falls. With `C#CCN(C)c1nc(NCCC2CCN(Cc3ccccc3)CC2)c(C#N)cc1C#N.Cl`, the Inhibition is listed as -7.83%.
With `CCOC(=O)C1=C(C)Oc2nc3c(c(N)c2C1c1nccn1C)CCC3` (stereo not given) the figure was 0.84%; with `Nc1nc(N)c(C=O)c(-c2ccccc2)c1C=O`, 5.37%; with `Cn1ccnc1C1C2=C(CC(C)(C)CC2=O)Oc2nc3c(c(N)c21)CCCC3` (stereo not given), -5.19%.
Consider `N#CC1=C(Cl)Oc2c(ccc3ccccc23)C1c1ccc([N+](=O)[O-])cc1` (stereo not given), for which the Inhibition is reported as -15.4%.
